ERAP1 inh: human ERAP1 aminopeptidase inhibitors, primary screen, biochemical, single point, plate reader; recombinant ERAP1, Leu-AMC fluorescence, 60 min; inhibition, % at 10.7 µM; 340,000 compounds, 0.15% hits; AID 652197, 2013;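 active = mean replicate inhibition of at least 30%, or all replicates individually reaching that 30% level; inactive = mean below 30% and not every replicate reaching it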;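 also: 0% = neutral control wells and 100% = L-leucinethiol positive control wells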
Casp6 inh: human caspase-6 inhibitors, primary screen, biochemical, VEID-R110 fluorescence, single point, set 2; P55212; purified caspase-6, Z-VEID-R110 cleavage fluorescence; inhibition, % at 12.5 µM; 350,000 compounds, 0.53% hits; AID 686996, 2013;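 active = mean inhibition across replicates at least about 35%, with every replicate also reaching that limit, limit read from the data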;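 also: 0% = median of neutral control wells and 100% = no fluorescence left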
Target sequence (P55212 24-179 limits assumed): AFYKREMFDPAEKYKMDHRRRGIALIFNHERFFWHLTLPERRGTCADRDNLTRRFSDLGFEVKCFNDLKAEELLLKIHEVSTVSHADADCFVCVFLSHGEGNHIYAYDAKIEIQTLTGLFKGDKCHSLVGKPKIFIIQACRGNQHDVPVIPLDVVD
Target sequence (P55212 194-293 limits assumed): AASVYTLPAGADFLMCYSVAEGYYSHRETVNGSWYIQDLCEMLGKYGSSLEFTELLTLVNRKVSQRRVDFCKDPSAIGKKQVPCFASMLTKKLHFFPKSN
SIRT5 inh: SIRT5 desuccinylase inhibitors, primary screen, biochemical, fluorescence imaging, single point, set 5; inhibition, % at 15 µM; AID 652115, 2013; 330,000 compounds, 1.1% hits; Purified SirT5, succinyl-peptide AMC, trypsin-coupled fluorescence; in the data active = inhibition above about 15%
Target sequence (Q9NXA8 whole entry, looked up): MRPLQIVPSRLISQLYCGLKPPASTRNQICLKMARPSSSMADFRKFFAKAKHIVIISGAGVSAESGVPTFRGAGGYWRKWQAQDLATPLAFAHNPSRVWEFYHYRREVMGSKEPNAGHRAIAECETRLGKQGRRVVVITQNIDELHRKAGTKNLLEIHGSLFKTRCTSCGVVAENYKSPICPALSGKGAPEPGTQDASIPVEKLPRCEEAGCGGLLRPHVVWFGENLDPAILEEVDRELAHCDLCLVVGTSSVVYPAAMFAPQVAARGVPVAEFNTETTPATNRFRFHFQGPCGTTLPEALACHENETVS
GSIS activator: GLuc luminescence reporter in INS-1E cells, primary screen for activators of glucose-dependent secretion of insulin. INS-1E GLuc reporter insulin secretion, 2-3 h. activation, % at 16.6 µM. 370,000 compounds, 0.61% hits. AID 743287, 2014;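 active = lowest replicate activation of at least 40%, so every replicate reaches that level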;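 also: 0% = median of neutral control wells and 100% = median of IBMX positive control wells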
FGF22 binding: binders of human FGF22 protein, primary screen, FGF22 synaptogenesis inhibitor project, biophysical, thermal shift, single point. 340,000 compounds, 1.5% hits. AID 651658, 2012. recombinant FGF22 thermal shift, SYPRO orange fluorescence; percent of sucrose octasulfate shift, DMSO zero. activity (Tm shift, normalised), % at 9.99 µM;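 active = mean Tm shift, scaled 0 neutral to 100 positive control, at about 1.3% or above, every replicate too, limit read from the data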
Numbers without * were called inactive; nt = not tested or not shown. Most compounds without a hit are left out; they make up all but 3.3% or so of the library.

SMILES | ERAP1 inh | Casp6 inh | SIRT5 inh | GSIS activator | FGF22 binding
C[C@H](CO)N1C[C@H](C)[C@H](CN(C)C(=O)Nc2ccc(F)cc2)Oc2ccc(NC(=O)CCN3CCOCC3)cc2C1=O | -15 | 1 | -1 | 3 | 0
CSc1nc(N)nc2c1ncn2CC(=O)NCC1CCCO1 (stereo unspecified) | -1 | 1 | 31* | 2 | 0
C1=CCN(c2nc(N3CCOCC3)nc(N3CCCc4ccccc43)n2)CC1 | 1 | -1 | nt | nt | 44*
Cc1ccc(Cn2nc(C)c(/C=N/NC(=O)c3cccnc3)c2C)cc1 | -2 | -2 | -2 | -16 | 43*
O=C(NCc1ccccc1)[C@@H]1[C@@H](CO)[C@@H]2Cn3c(ccc(-c4cccnc4)c3=O)[C@@H]2N1Cc1cocn1 | nt | nt | nt | 4 | nt
CC(NC(=O)CCC(=O)Nc1ccccc1O)c1ccccc1 (stereo unspecified) | nt | 0 | 13 | -7 | 0
CCc1ccc(S(=O)(=O)Nc2cc(SCC(=O)O)c(O)c3ccccc23)cc1 | 1 | 67* | 1 | -56 | 0
COc1ccc(Nc2nnc(-c3ccc(C)cc3)c3ccccc23)cc1C(=O)N1CCCCC1 | -2 | 0 | 0 | -7 | 0
COc1ccc(CNC(=O)C[C@@H]2C=C[C@@H](NC(=O)Nc3ccc4c(c3)OCO4)[C@@H](CO)O2)cc1 | -1 | 0 | -3 | 1 | 0
COc1ccc(S(=O)(=O)N(C)C[C@@H]2Oc3cc(C#CC4CC4)ccc3S(=O)(=O)N([C@H](C)CO)C[C@H]2C)cc1 | 4 | 2 | 15* | -1 | 0
COc1ccc(S(=O)(=O)N(C)C[C@H]2OCCCC[C@H](C)Oc3ccc(NC(=O)Nc4cccc5ccccc45)cc3C(=O)N([C@H](C)CO)C[C@H]2C)cc1 | -5 | 1 | 6 | 4 | 1.7*
CCCc1cc(C(=O)OC)c(NC(=O)CCC(=O)O)s1 | -2 | -2 | 0 | 22 | 43*
C[C@H]1CN([C@@H](C)CO)S(=O)(=O)c2ccc(-c3cncnc3)cc2O[C@H]1CN(C)Cc1ccc(Oc2ccccc2)cc1 | 0 | -3 | 27* | -5 | 0
Cc1[nH]nc(C(F)(F)F)c1N=NN1CCOCC1 | 3 | 0 | -6 | 148* | 0
Cn1c(=O)c2c(-c3ccccc3)n(-c3cccc(O)c3)cc2n(C)c1=O | 1 | 5 | 39* | -8 | 41
COC(=O)C(C)N1C(=O)S/C(=C\c2ccc(-c3ccc(C(=O)O)cc3C)o2)C1=O (stereo unspecified) | 57* | 21 | -1 | -6 | 0
CCC(=O)N(C)C[C@H]1Oc2ncc(C#Cc3ccncc3)cc2C(=O)N([C@H](C)CO)C[C@@H]1C | 0 | 0 | -4 | -2 | 0
C[C@H](NC(=O)C[C@H]1C[C@H]2c3cc(NC(=O)c4cccnc4)ccc3O[C@H]2[C@@H](CO)O1)c1ccccc1 | 3 | 0 | 3 | 12 | 0
O=C(O)c1ccc(CNCc2cccc(Cl)c2)cc1 | -9 | 0 | 21* | 10 | 0
Cn1c(=O)c2c(-c3ccccc3)n(-c3ccccc3O)cc2n(C)c1=O | 0 | 5 | -2 | -3 | 0
Cc1c(NC(=O)c2cccc(S(=O)(=O)N(C)c3ccccc3)c2)c(=O)n(-c2ccccc2)n1C | 3 | 1 | 0 | 5 | 0
CN1CCN(S(=O)(=O)c2cccc(C(=O)Nc3cc(Cl)ccc3N3CCOCC3)c2)CC1 | 61* | -5 | 1 | 8 | 0
COc1ccc(C(=O)NNC(=O)CSc2nnc(C)n2CC2CCCO2)cc1 (stereo unspecified) | 2 | 4 | -3 | 2 | 44*
Cc1ccnc(NC(=O)CCC(=O)N(Cc2ccco2)C(C(=O)NC(C)C)c2ccc(F)cc2)c1 (stereo unspecified) | 1 | -3 | 100* | -7 | 0
O=C(Nc1ccccc1)c1cc(S(=O)(=O)N2CCCCC2)ccc1N1CCOCC1 | -1 | 0 | 2 | -23 | 0
SMILES | ERAP1 inh | Casp6 inh | SIRT5 inh | GSIS activator | FGF22 binding
CN1C(=O)c2cc(NC(=O)NCc3ccccc3)ccc2OC[C@@H]2O[C@@H](CC(=O)O)CC[C@@H]21 | 0 | 0 | 3 | 9 | 0
CC(C)NC(=O)N(C)C[C@@H]1Oc2cc(-c3cccnc3)ccc2S(=O)(=O)N([C@H](C)CO)C[C@@H]1C | -1 | 5 | -2 | 21 | nt
COc1cc(C(=O)NC(=S)N(C)Cc2ccccc2)cc(OC)c1OC | 0 | 2 | -4 | -2 | 0
CC(C)NC(=O)N[C@@H]1CC[C@H](CCNC(=O)C2CCOCC2)O[C@@H]1CO | 1 | -5 | -3 | 6 | 0
CC(=O)Nc1sc(N/N=C\c2ccc(O)cc2)nc1-c1cccs1 | 1 | 0 | -2 | -21 | 0
O=C(NN1CCOCC1)c1ccc(S(=O)(=O)N2CCCCC2)cc1 | 0 | nt | 2 | 3 | 0
O=C(/C=C/c1ccccc1)NCC(=O)N/N=C\c1cccnc1 | -3 | -1 | 4 | -1 | 0
Nn1c(-c2ccccc2)cc(-c2ccccc2)cc1=O | -2 | -1 | nt | 67* | 0
Cc1ccc(S(=O)(=O)N(C)C[C@@H]2Oc3ccc(NS(C)(=O)=O)cc3C(=O)N([C@@H](C)CO)C[C@H]2C)cc1 | -1 | 1 | 6 | 23 | 0
Cc1noc(C)c1S(=O)(=O)Nc1ccc2c(c1)C(=O)N([C@@H](C)CO)C[C@@H](C)[C@@H](CN(C)Cc1ccc(-c3ccccc3)cc1)O2 | 2 | -1 | 7 | -31 | -1
COc1cccc(-c2ccc3c(c2)N(Cc2cccc(F)c2)C(=O)C(C)S3)c1 (stereo unspecified) | -1 | 0 | nt | 42* | 0
O=C(Nc1ccc(-c2nc3ccccc3o2)cc1)c1ccc2c(c1)OCO2 | 5 | 0 | -2 | 9 | 0
CCN(C(=O)COC(=O)c1ccccc1Cc1ccccc1)C1CCS(=O)(=O)C1 (stereo unspecified) | 0 | -2 | -1 | 1 | 0
CC(C)CC#Cc1ccc2c(c1)O[C@H](CN(C)S(=O)(=O)c1cccc(F)c1)[C@H](C)CN([C@@H](C)CO)S2(=O)=O | -2 | -2 | 17* | -18 | 0
O=C(C[C@H]1C[C@H]2c3cc(NC(=O)C4CCC4)ccc3O[C@H]2[C@H](CO)O1)NCCN1CCCCC1 | 1 | -4 | 35* | 7 | 0
Cc1cc(C)n(CCc2nc(-c3ccco3)cs2)n1 | 5 | 58* | 8 | -7 | 0
C[C@@H]1CN([C@@H](C)CO)C(=O)Cc2cc(NC(=O)Cc3ccccc3)ccc2O[C@@H]1CN(C)Cc1ccc(C(=O)Nc2ccccc2N)cc1 | nt | nt | nt | -4 | 0
COc1ccc(CCNC(=S)NCCc2ccc(OC)c(OC)c2)cc1OC | 0 | -1 | 0 | 7 | 0
C[C@@H]1CN([C@H](C)CO)C(=O)c2cccc(NC(=O)c3cnccn3)c2O[C@@H]1CN(C)C | -1 | 0 | -3 | 10 | 0
O=C(NCC(c1ccco1)N1CCOCC1)c1ccc(F)cc1 (stereo unspecified) | 2 | 1 | -5 | 5 | 0
CCOC(=O)N1CCN(C(=O)Cn2nc(C)n3nc(-c4ccc(CC)cc4)cc3c2=O)CC1 | 0 | 2 | -4 | -6 | 0
C[C@@H]1CN([C@@H](C)CO)C(=O)Cc2cc(NC(=O)Nc3ccccc3)ccc2O[C@H]1CN(C)Cc1ccc2c(c1)OCO2 | -2 | 1 | 5 | -23 | -1
O=[N+]([O-])c1cc(/C=N/Nc2nc3ccccc3[nH]2)c(O)cc1O | 1 | 61* | 10 | -72 | 0
CC(C)(C)c1cc(N)n2nc(C(C)(C)C)cc2n1 | -1 | 0 | nt | 6 | 44*
